Screen size: about 310,000 compounds; about 3,800 (1.2%) were called active. The sample holds actives, similar compounds and a random draw of the others, so the mix is not that of the screen.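 Rule for the calls: active = ratio B-score over 3 SD below the library mean, with starting fluorescence within 5 SD of its mean; inactive = the rest, inconclusive results apart.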

For this assay, the target named is Potassium channel subfamily K member 9 (Homo sapiens) (UniProt Q9NPC2). Put plainly: blockers of human TASK-3 (KCNK9) channel – HEK293 cells, thallium flux, primary screen (AID 488922).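 For B-score: negative B-score means less thallium flux so channel inhibition.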 As to conditions: HEK293 KCNK9, FluxOR thallium flux fluorescence, at 10 µM; active compounds read low.
Sequence of Potassium channel subfamily K member 9 (Homo sapiens) (Q9NPC2 whole entry, looked up): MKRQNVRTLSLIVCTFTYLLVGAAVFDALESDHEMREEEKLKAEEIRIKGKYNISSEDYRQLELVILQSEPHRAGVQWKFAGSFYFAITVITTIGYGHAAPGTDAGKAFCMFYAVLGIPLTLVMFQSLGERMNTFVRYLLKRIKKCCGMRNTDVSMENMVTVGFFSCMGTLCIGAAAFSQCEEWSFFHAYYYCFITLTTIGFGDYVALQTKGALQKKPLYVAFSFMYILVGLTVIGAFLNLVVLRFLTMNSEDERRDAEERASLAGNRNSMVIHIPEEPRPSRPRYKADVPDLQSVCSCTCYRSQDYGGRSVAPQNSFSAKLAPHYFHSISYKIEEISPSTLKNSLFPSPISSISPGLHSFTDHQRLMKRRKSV
Consider `COc1cnn(-c2ccc([N+](=O)[O-])cc2)c(=O)c1Cl`, for which the B-score entry is “inactive”.

As for `Cn1nc(-c2ccccc2)c(CSc2cccc(Cl)c2)c1Cl`, the B-score is -8.39 (active).

For the compound `CCCCCOC(=O)C1=C(C)Nc2nnnn2C1c1ccc(OC)c(OC)c1OC` (centres undefined), the B-score entry was “inactive”.

In the case of `c1coc(CNc2ncnc3ccccc23)c1`, the B-score result was “inactive”.

`Cc1cc(=O)[nH]c(N/N=C/c2ccc3c(c2)OCCO3)n1`: the B-score result is “inactive”.

In the case of `O=C(NC(=S)Nc1ccc(Cl)cc1Cl)C1CC1`, the B-score result is “inactive”.

For the compound `O=C(Nc1ccccc1)c1ccco1`, the B-score result is “inactive”.

Turning to `CC(C)(C)c1ccc(CN2C(=O)c3ccccc3S2(=O)=O)cc1`, the B-score entry was “inactive”.

For `O=C(COC(=O)c1ccc[nH]c1=O)Nc1ccc2c(c1)OC(F)(F)O2`, the B-score result was “inactive”.

Turning to `CCn1c(Cc2cccs2)nnc1SCC(=O)c1ccc(C)cc1`, the B-score entry is “inactive”.

With `CCCSc1nc(NCc2ccco2)c2c3c(sc2n1)COC(C)(CC)C3` (centres undefined), the B-score was -9.18 (active).

For the compound `CCCc1nc2ccccc2c(=O)n1/N=C/c1ccc(O)c(O)c1`, the B-score result was “inactive”.

In the case of `CCC(C)(C)n1nnnc1C(c1cccs1)N1CCN(c2nc3ccccc3s2)CC1` (centres undefined), the B-score is -9.04 (active).

Turning to `COc1ccc(C2(CNC(=O)C(c3ccccc3)c3ccccc3)CCOCC2)cc1OC`, the B-score entry was “inactive”.

For `COC(=O)COc1ccc2c(=O)c(Oc3ccccc3Br)coc2c1`, the B-score result is “inactive”.

In the case of `O=C(C1CC1)N1CCN=C1SCc1ccc(Cl)cc1`, the B-score result is “inactive”.

For `O=C1c2ccccc2C2=Nc3ccccc3SC(c3ccccc3F)C12` (centres undefined), the B-score is -9.81 (active).

For the compound `O=S(=O)(Cc1nnnn1-c1ccc(Br)cc1)c1ccc(F)cc1`, the B-score entry was “inactive”.

As to `O=C(CCSCCc1ccccn1)Nc1nccs1`, the B-score result was “inactive”.

As for `O=C(NCCCO)/C(=C\C=C\c1ccccc1)NC(=O)c1ccccc1Cl`, the B-score entry is “inactive”.

In the case of `Cc1scc(C(=O)NNC(=S)NCc2ccccc2)c1C`, the B-score entry was “inactive”.

Take `Cc1cc(C)cc(C(=O)N2CCN=C2SCc2ccc([N+](=O)[O-])cc2)c1`: the B-score was -7.18 (active).

On to `COc1cccc(C(O)c2nc3ccccc3n2C)c1` (centres undefined), for which the B-score entry is “inactive”.

As to `COc1ccc(C2CC(c3cccs3)=NN2C(=O)CCC(=O)O)cc1OC` (centres undefined), the B-score result is “inactive”.

For `COc1ccc2c3c(c(=O)oc2c1OCC(=O)C(C)(C)C)CCCC3`, the B-score entry is “inactive”.

Take `CCC(c1nnnn1Cc1ccco1)N(CCc1ccccc1)Cc1cc2cccc(C)c2[nH]c1=O` (centres undefined): the B-score was -8.62 (active).

As to `Cc1cc(C)n2nc(CNS(=O)(=O)c3c(F)c(F)c(F)c(F)c3F)nc2n1`, the B-score result is “inactive”.

Consider `Cc1ccc2c(c1)N(CC(=O)N(Cc1ccccn1)Cc1ccco1)C(=O)C(C(C)C)O2` (centres undefined), for which the B-score result was “inactive”.

In the case of `O=C(Nc1cccnc1)c1cc([N+](=O)[O-])ccc1Cl`, the B-score entry was “inactive”.

Consider `CCc1noc(C)c1C(=O)Nc1nc(-c2ccccc2)cs1`, for which the B-score result is “inactive”.

Regarding `O=C(Nc1ccc(Br)c2cccnc12)c1ccc(Cn2cc([N+](=O)[O-])cn2)o1`, the B-score was -12.7 (active).

For the compound `COC(=O)c1ccccc1Sc1c(/C=N/OCc2ccc(Cl)cc2)c(C(F)(F)F)nn1C`, the B-score result is “inactive”.

On to `O=C(CN1CCCCCC1)NCCN1C(=O)S/C(=C\c2ccccc2Cl)C1=O`, for which the B-score result is “inactive”.

On to `COc1ccc(C2CC(c3cccs3)=Nc3ccccc3S2)cc1OC` (centres undefined), for which the B-score was -8.55 (active).

In the case of `COc1cccc(NC(=O)N2CCCC2C(=O)NC2CCCCC2)c1` (centres undefined), the B-score result is “inactive”.

Consider `COc1ccccc1N1CCN(Cc2cc(OC)c3c(c2)OCO3)CC1`, for which the B-score entry was “inactive”.

Regarding `O=c1[nH]c(CSc2ncc(-c3ccc(F)cc3)n2Cc2ccco2)nc2ccccc12`, the B-score result is “inactive”.

With `Cc1cc(C)c(C)c(S(=O)(=O)N2CCN(C(=O)c3ccc4c(=O)n5c(nc4c3)CCC5)CC2)c1C`, the B-score entry is “inactive”.

For `COc1ccc(/C=N/NC(=O)c2ccc3c(c2)OCCO3)c(OC)c1`, the B-score result was “inactive”.

On to `O=C(Nc1ccc(O)cc1)c1ccc(NC(=O)c2ccco2)cc1`, for which the B-score entry is “inactive”.

For the compound `CC1(C)C2CC[C@]3(C)C(CC=C4[C@@H]5C[C@@](C)(CO)CC[C@]5(C(=O)O)CC[C@]43C)[C@@]2(C)CC[C@@H]1O` (some centres undefined), the B-score result was “inactive”.

Turning to `O=C(OCCN1CCOCC1)C1(c2ccccc2)CCCCC1`, the B-score entry is “inactive”.

For the compound `CCc1ccc(-c2cc(C(=O)NN3CCN(C)CC3)c3ccccc3n2)cc1`, the B-score result is “inactive”.

Consider `O=C(Nn1c(SCc2ccc([N+](=O)[O-])cc2)nc2ccccc2c1=O)c1ccc(F)cc1`, for which the B-score is -8.82 (active).

Regarding `CCN(CC)CCn1cnc2c1c(=O)n(CCOC(=O)c1cc(OC)c(OC)c(OC)c1)c(=O)n2C`, the B-score entry is “inactive”.

On to `CCn1c(C(O)c2cc(OC)ccc2OC)nc2ccccc21` (centres undefined), for which the B-score result was “inactive”.

In the case of `CCN(CC)C(=O)CC1(c2ccccc2OC)CCOC(C(C)C)C1` (centres undefined), the B-score is -8.7 (active).

For `Cc1ccc(NS(=O)(=O)c2ccc(-c3coc(C)n3)cc2)c(C)c1`, the B-score entry was “inactive”.

Take `Cc1c(C(=O)N2CCCc3ccccc32)sc2nc(-c3ccccc3)cn12`: the B-score was -6.69 (active).

Take `Cc1nonc1NC(=O)c1oc2ccccc2c1C`: the B-score result is “inactive”.

For `COc1ccc(C(CCN(Cc2ccc(OC)c(OC)c2)C(=O)CCl)c2ccccc2)cc1` (centres undefined), the B-score was -11 (active).

With `O=S(=O)(NC1CCCCC1N1CCCCC1)c1ccc(Cl)cc1` (centres undefined), the B-score result was “inactive”.

Regarding `CCOC(=O)CSc1nc2c(c(=O)n(C)c(=O)n2C)n1Cc1ccccc1F`, the B-score result is “inactive”.

As to `Cc1noc(C)c1C(=O)OCC(=O)N1CCN(S(=O)(=O)c2ccc3ccccc3c2)CC1`, the B-score entry was “inactive”.

With `Cc1onc(-c2ccccc2Cl)c1C(=O)OCc1nnc(-c2ccccc2)o1`, the B-score entry was “inactive”.

As for `CC1=NN(C(=O)Cc2ccc(C)cc2)C(O)(c2cccnc2)C1` (centres undefined), the B-score entry was “inactive”.

Consider `COc1ccc(N2C(=O)c3ccccc3NC2c2ccc(OC)c(CN3CCOCC3)c2)cc1` (centres undefined), for which the B-score result was “inactive”.

Take `Cc1ccc(CN(C(=O)c2sc3ccccc3c2Cl)C2CCS(=O)(=O)C2)cc1` (centres undefined): the B-score was -7.41 (active).

Consider `CC1(C)CC(N2CCN(C(c3ccccc3)c3ccccc3)CC2)=CC(=[N+]2CCCCC2)C1`, for which the B-score is -17.2 (active).

`COc1ccc(N2CCN(C3CCCCC3NS(=O)(=O)c3ccccc3)CC2)cc1` (centres undefined): the B-score result was “inactive”.

On to `O=C(CN1C(=O)/C(=C/c2ccccc2F)Sc2ccccc21)NCc1cccnc1`, for which the B-score result was “inactive”.

`CCCC(C(=O)n1nc(C)cc1C)C(NS(=O)(=O)c1ccc(C)cc1)c1ccccc1` (centres undefined): the B-score result is “inactive”.

With `CN(C(=O)c1cccc(OC2CCN(S(=O)(=O)N(C)C)CC2)c1)C1CCOC1` (centres undefined), the B-score entry was “inactive”.

Take `O=C(Nc1nonc1-c1ccc(Cl)cc1)c1ccco1`: the B-score result is “inactive”.

For the compound `Cc1ccc(C)c(NC(=O)CSc2nc3c(oc4ccccc43)c(=O)n2-c2ccccc2)c1`, the B-score was -7.91 (active).

`O=C(NCc1ccccn1)Nc1ccc(Cl)cc1`: the B-score result is “inactive”.

As to `CC12CCC(C(=O)N(c3cccc(Cl)c3)C1=O)C2(C)C` (centres undefined), the B-score entry was “inactive”.

In the case of `CC(C)(C)OC(=O)NNc1c2ccccc2nc2ccccc12`, the B-score result is “inactive”.

As to `O=C(Nc1ccc2c(c1)OCCO2)C(c1ccc(F)cc1)N1CCCCC1` (centres undefined), the B-score result is “inactive”.

As to `COc1ccc(OC)c(C(O)c2nc3ccccc3n2C)c1` (centres undefined), the B-score is -7.74 (active).

With `COCc1cc(C(C)=O)ccc1OC`, the B-score result was “inactive”.

Take `Cc1ccccc1NC(=O)Nc1ccccc1N1CCCCC1`: the B-score result is “inactive”.

For `CC(=O)Nc1ccc(SCC(=O)Nc2ccccc2Oc2ccccc2)cc1`, the B-score result was “inactive”.

With `COc1cc(-c2n[nH]c(=S)n2Cc2ccccc2)cc(OC)c1OC`, the B-score entry was “inactive”.

Consider `COc1cc(OC)cc(-c2cc3nc(C4CCN(C(=O)OC(C)(C)C)CC4)cc(=O)n3[nH]2)c1`, for which the B-score result is “inactive”.

Consider `COc1ccccc1C(=O)NCc1nnc(SC(C)C(=O)Nc2nccs2)n1C` (centres undefined), for which the B-score entry is “inactive”.

Consider `CCOC(=O)Cn1c(-c2cccnc2Cl)nc2ccccc21`, for which the B-score result was “inactive”.

For `OCCCNC(c1ccccc1)c1ccc(O)cc1` (centres undefined), the B-score entry was “inactive”.

On to `CC1=C(C(=O)OC(C)(C)C)C(c2ccc(Br)cc2)NC(=O)N1CCCC(=O)O` (centres undefined), for which the B-score entry was “inactive”.

`Cc1nc(N2CCN(c3ccccn3)CC2)c2c(C)c(C(=O)Nc3ccc(F)cc3)sc2n1`: the B-score entry is “inactive”.

As to `C=CCn1c(SCc2ccc(C(=O)NCCO)cc2)nc2ccccc2c1=O`, the B-score result is “inactive”.

As to `CCC(=O)Nc1nnc(S(=O)(=O)N2CCCc3ccccc32)s1`, the B-score entry is “inactive”.

With `O=C(/C=C/NNC(=O)c1cccc(Br)c1)c1ccccc1`, the B-score is -12.9 (active).

`FC(F)(F)c1ccc2c3n(nc2c1)CCN=C3c1ccc(Cl)cc1`: the B-score result is “inactive”.

In the case of `Cc1ccc(NC(=O)c2cc3ccccc3o2)cc1`, the B-score entry was “inactive”.

With `CCCn1c(C(O)c2cc(OC)ccc2OC)nc2ccccc21` (centres undefined), the B-score result was “inactive”.

Take `CC1=NN(C(=O)c2ccc(Br)cc2)C(O)(c2ccccc2)C1` (centres undefined): the B-score result is “inactive”.

Regarding `COc1cccc(OC)c1C(=O)Nc1nnc(C(C)C)s1`, the B-score result was “inactive”.

For `CCOC(=O)c1cc2sccc2n1Cc1ccc(C#N)cc1`, the B-score is -12.8 (active).

Take `O=C(Nn1c(-c2ccc(Cl)cc2)nc2ccccc2c1=O)c1cccnc1Cl`: the B-score entry is “inactive”.

For `Cc1ccc(OCCCn2c(=O)oc3ccccc32)cc1`, the B-score entry was “inactive”.

As for `CC(Sc1nc(-c2ccccc2)cc(C(F)(F)F)n1)C(=O)Nc1ccc2c(c1)OCO2` (centres undefined), the B-score result was “inactive”.

For the compound `COc1cc(/C=N/NC(=O)c2ccc(N3CCCC3=O)cc2)ccc1O`, the B-score result is “inactive”.

As to `CCCCn1c(N)c(N(CC(C)C)C(=O)c2ccc(Br)o2)c(=O)[nH]c1=O`, the B-score result is “inactive”.

Take `c1ccc(CCn2nnnc2CN2CCN(C3CCCC3)CC2)cc1`: the B-score entry is “inactive”.

In the case of `COc1cc(Cl)c(C)cc1NC(=O)CSc1nnc(-c2cccnc2)n1Cc1ccco1`, the B-score result is “inactive”.

For `COc1cccc(CNCCc2c[nH]c3ccccc23)c1OCc1ccccc1F`, the B-score is -8.25 (active).

Regarding `Cc1ccc(OCc2nc3ccccc3n2C)cc1`, the B-score result is “inactive”.

As for `CCc1nnc(NC(=O)CSc2nc(SC)ns2)s1`, the B-score entry is “inactive”.

For the compound `Cc1ccc(O)c(CNc2nc3ccccc3n2C)c1`, the B-score result was “inactive”.

For the compound `CCOc1ccc(NC(=O)N(CCC(C)C)C(C)c2ccco2)cc1` (centres undefined), the B-score is -7.13 (active).

For `CCOC(=O)CSC1=C(C#N)C(c2ccco2)C(C(=O)OCc2ccccc2)=C(C)N1` (centres undefined), the B-score is -7.3 (active).

For the compound `COc1ccc(CCn2nnnc2C(c2ccccc2)N2CCN(C)CC2)cc1OC` (centres undefined), the B-score result is “inactive”.

As to `O=C(Nc1ccccc1N1CCCC1)c1ccc2ccccc2c1`, the B-score result was “inactive”.

The record behind these values is PubChem BioAssay AID488922 (Johns Hopkins Ion Channel Center, 2010).
